Among the test systems are SK-MEL-2 melanoma; EKVX NSCLC; SN12C renal; UO-31 renal; TK-10 renal; ACHN renal; CAKI-1 renal; A498 renal; MOLT-4 leukemia; SR leukemia; RPMI-8226 leukemia; OVCAR-8 ovarian; OVCAR-5 ovarian; OVCAR-4 ovarian; SK-OV-3 ovarian; IGROV1 ovarian; OVCAR-3 ovarian; HS 578T breast; NCI/ADR-RES ovarian.
Common to all, as to experiment: NCI-60 one-dose screen, 48 h (100 = growth as untreated, 0 = no growth, -100 = all killed)
Common to all, as to conditions: 10 µM unless noted

The results in this text go back to PubChem BioAssay (NCI).

Compounds without any hit were thinned out: in the full panel of roughly 83,000, 20% have a hit.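 Activity criterion: percent growth below 10, measured after cells in 96-well plates were exposed to a single compound concentration for 48 hours.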 Unmarked numbers belong to inactive results. Active and inactive are the calls of the source.

Take `NS(=O)(=O)c1cnccc1Sc1ccncc1S(N)(=O)=O`: the growth was 119% with SK-MEL-2 melanoma; 96.9% in the test with EKVX NSCLC; 100% with SN12C renal; 80% in the test on UO-31 renal; 99.6% in the test with TK-10 renal; 106% in the test on ACHN renal. The growth in the test with CAKI-1 renal was 98.2%; with A498 renal, 104%; in the test with MOLT-4 leukemia it was 86.3%; in the test on SR leukemia, 92.2%; in the test on RPMI-8226 leukemia, 86.2%; with OVCAR-8 ovarian, 96%. Besides, the growth was 101% in the test with OVCAR-5 ovarian; 118% with OVCAR-4 ovarian; 95.6% in the test on SK-OV-3 ovarian; 6.71% (active) with IGROV1 ovarian; 103% in the test on OVCAR-3 ovarian; 94.5% with HS 578T breast. Moreover, the growth in the test with NCI/ADR-RES ovarian was 98.9%.

Take `CN(C)c1ccc(/C=C/C(=O)c2cccc(Nc3nc(Nc4ccccc4)nc(Nc4ccccc4)n3)c2)cc1`: the growth was 62.1% in the test on SK-MEL-2 melanoma; 77.8% in the test on EKVX NSCLC; 91.6% in the test with SN12C renal; 73.5% with UO-31 renal; 90.9% in the test on TK-10 renal; 90.6% with ACHN renal. Moreover, the growth with CAKI-1 renal was 91.6%; with A498 renal, 76.8%; in the test with MOLT-4 leukemia, 80.6%; with SR leukemia, 77.4%; with RPMI-8226 leukemia, 53.4%; in the test on OVCAR-8 ovarian, 81.2%. For the same molecule, the growth was 93.9% in the test with OVCAR-5 ovarian; 30.7% with OVCAR-4 ovarian; 93.2% in the test on SK-OV-3 ovarian; 69% in the test on IGROV1 ovarian; 102% with OVCAR-3 ovarian; 78.9% in the test with HS 578T breast. The growth with NCI/ADR-RES ovarian was 76.4%.

In the case of `CCOC(=O)c1c2c(n3ccc(NC(=O)OC(C)(C)C)cc13)C(=O)c1ncccc1C2=O`, the growth is 9.26% (active) with SK-MEL-2 melanoma; -39.8% (active) in the test on EKVX NSCLC; -31% (active) in the test on SN12C renal; -76.4% (active) in the test with UO-31 renal; 6.15% (active) in the test on TK-10 renal; -41% (active) in the test on ACHN renal. For the same molecule, the growth was -3.67% (active) in the test on CAKI-1 renal; -0.0751% (active) with A498 renal; 7.38% (active) with MOLT-4 leukemia; 7.58% (active) in the test with SR leukemia; -6.66% (active) with RPMI-8226 leukemia; -11.4% (active) with OVCAR-8 ovarian. For the same molecule, the growth is -5.26% (active) in the test with OVCAR-5 ovarian; 11.9% with OVCAR-4 ovarian; -32.9% (active) in the test on SK-OV-3 ovarian; -4.89% (active) in the test with IGROV1 ovarian; -33.6% (active) with OVCAR-3 ovarian; -25.3% (active) in the test with HS 578T breast. For the same molecule, the growth in the test on NCI/ADR-RES ovarian was -35.9% (active).

Turning to `N#C/C(=C/C=C/c1cccc(Cl)c1)S(=O)c1ccccc1` (configuration not stated), the growth was -12.3% (active) in the test with SK-MEL-2 melanoma; -56.3% (active) in the test with EKVX NSCLC; -55.4% (active) with SN12C renal; -65.6% (active) in the test on UO-31 renal; -82.5% (active) in the test on TK-10 renal; -82.6% (active) in the test on ACHN renal. Besides, the growth with CAKI-1 renal was -68.2% (active); in the test on A498 renal, -69.9% (active); in the test on MOLT-4 leukemia it was -0.839% (active); in the test on SR leukemia, 1.43% (active); in the test with RPMI-8226 leukemia it was -13.4% (active); in the test with OVCAR-8 ovarian, -2.48% (active). The growth with OVCAR-5 ovarian was -45.1% (active); in the test on OVCAR-4 ovarian, -52.9% (active); with SK-OV-3 ovarian it was 19.6%; in the test on IGROV1 ovarian it was -25.7% (active); in the test on OVCAR-3 ovarian it was -86.1% (active); with HS 578T breast, 11.6%. Also, the growth in the test on NCI/ADR-RES ovarian is 7.8% (active).

`N#CC1=C(/N=C/c2ccccc2)Oc2c(ccc3ccccc23)C1c1ccccc1` (configuration not stated): the growth with SK-MEL-2 melanoma was 45.7%; with EKVX NSCLC, 34.6%; with SN12C renal, 37.8%; with UO-31 renal, 32%; in the test on TK-10 renal it was 45.2%; in the test on ACHN renal, 34.3%. Further, the growth in the test on CAKI-1 renal was 24%; in the test on A498 renal, 16.3%; in the test with MOLT-4 leukemia, 19.8%; in the test on SR leukemia it was 19.2%; with RPMI-8226 leukemia, 11%; with OVCAR-8 ovarian it was 12.5%. Also, the growth is 62.7% in the test on OVCAR-4 ovarian; 23.8% in the test with SK-OV-3 ovarian; 25.1% with IGROV1 ovarian; -2.72% (active) in the test on OVCAR-3 ovarian; 18.5% with HS 578T breast; 1.37% (active) in the test on NCI/ADR-RES ovarian.

Take `COC(=O)c1c2c(c(C)[n+]([O-])c1C)C(=O)C(NCc1ccc(F)cc1)=CC2=O`: the growth is 30.6% in the test on SK-MEL-2 melanoma; 58.8% with EKVX NSCLC; -2.05% (active) in the test with SN12C renal; 71.9% with UO-31 renal; 81.4% in the test on TK-10 renal; 48.3% in the test with ACHN renal. Further, the growth was 50.7% in the test on CAKI-1 renal; 98.6% with A498 renal; -19.6% (active) in the test with MOLT-4 leukemia; 9.28% (active) in the test on SR leukemia; 26.9% in the test with RPMI-8226 leukemia; 46.2% in the test with OVCAR-5 ovarian. The growth with OVCAR-4 ovarian is -38.5% (active); in the test with SK-OV-3 ovarian, 84.1%; with IGROV1 ovarian, 17.6%; with HS 578T breast it was 82.6%; with NCI/ADR-RES ovarian, 10%.

In the case of `CN(C)c1ccc(-c2cc(-c3ccc(Nc4nc(Nc5ccc(Cl)cc5)nc(Nc5ccc(Cl)cc5)n4)cc3)no2)cc1`, the growth in the test with SK-MEL-2 melanoma was 31.6%; with EKVX NSCLC it was 41.3%; in the test on SN12C renal, 53.8%; in the test on UO-31 renal, 23.5%; in the test on TK-10 renal, 48.4%; with ACHN renal, 46.5%. Further, the growth in the test with CAKI-1 renal is 39.7%; in the test on A498 renal it was 67.5%; in the test on MOLT-4 leukemia, -24.7% (active); in the test with SR leukemia, -39.3% (active); in the test with RPMI-8226 leukemia, -58.6% (active); in the test on OVCAR-8 ovarian, 49.7%. Also, the growth in the test on OVCAR-4 ovarian is 41.6%; in the test with SK-OV-3 ovarian, 80.1%; in the test with IGROV1 ovarian, 22.4%; in the test with OVCAR-3 ovarian it was 29.8%; in the test on HS 578T breast it was 13.6%; with NCI/ADR-RES ovarian it was 41.1%.

Take `CCOC(=O)/C=C/c1cc2cc(-c3csc4ccccc34)ccc2[nH]1`: the growth with SK-MEL-2 melanoma is 101%; in the test on EKVX NSCLC it was 72.7%; in the test with SN12C renal, 91.8%; in the test on UO-31 renal, 36.2%; with TK-10 renal it was 121%; in the test with ACHN renal it was 90.8%. Further, the growth was 69.4% with CAKI-1 renal; 89.8% in the test with A498 renal; 12.2% in the test on MOLT-4 leukemia; 0.282% (active) in the test with SR leukemia; 47.4% in the test on RPMI-8226 leukemia; 19.6% with OVCAR-8 ovarian. Further, the growth with OVCAR-5 ovarian was 101%; with OVCAR-4 ovarian, 92.3%; with SK-OV-3 ovarian, 132%; in the test on OVCAR-3 ovarian, 77.1%; in the test on HS 578T breast, 67.2%; in the test with NCI/ADR-RES ovarian it was 30.8%.
